Screening results: PubChem, National Center for Advancing Translational Sciences (NCATS)
nsP2pro inh – blocks chikungunya virus nsP2 protease peptide cleavage; Q8JUX6; FRET peptide cleavage, nsP2pro, fluorescence 1 h; Potency, µM (highest dose often 24.9 µM), inactives show top-dose activity change, negative = inhibition, usual class: inhibitors; 1.1% of 31,000 active; also: nearly all actives have a fitted effect of over 60% in size
Target sequence (Q8JUX6 whole entry, looked up): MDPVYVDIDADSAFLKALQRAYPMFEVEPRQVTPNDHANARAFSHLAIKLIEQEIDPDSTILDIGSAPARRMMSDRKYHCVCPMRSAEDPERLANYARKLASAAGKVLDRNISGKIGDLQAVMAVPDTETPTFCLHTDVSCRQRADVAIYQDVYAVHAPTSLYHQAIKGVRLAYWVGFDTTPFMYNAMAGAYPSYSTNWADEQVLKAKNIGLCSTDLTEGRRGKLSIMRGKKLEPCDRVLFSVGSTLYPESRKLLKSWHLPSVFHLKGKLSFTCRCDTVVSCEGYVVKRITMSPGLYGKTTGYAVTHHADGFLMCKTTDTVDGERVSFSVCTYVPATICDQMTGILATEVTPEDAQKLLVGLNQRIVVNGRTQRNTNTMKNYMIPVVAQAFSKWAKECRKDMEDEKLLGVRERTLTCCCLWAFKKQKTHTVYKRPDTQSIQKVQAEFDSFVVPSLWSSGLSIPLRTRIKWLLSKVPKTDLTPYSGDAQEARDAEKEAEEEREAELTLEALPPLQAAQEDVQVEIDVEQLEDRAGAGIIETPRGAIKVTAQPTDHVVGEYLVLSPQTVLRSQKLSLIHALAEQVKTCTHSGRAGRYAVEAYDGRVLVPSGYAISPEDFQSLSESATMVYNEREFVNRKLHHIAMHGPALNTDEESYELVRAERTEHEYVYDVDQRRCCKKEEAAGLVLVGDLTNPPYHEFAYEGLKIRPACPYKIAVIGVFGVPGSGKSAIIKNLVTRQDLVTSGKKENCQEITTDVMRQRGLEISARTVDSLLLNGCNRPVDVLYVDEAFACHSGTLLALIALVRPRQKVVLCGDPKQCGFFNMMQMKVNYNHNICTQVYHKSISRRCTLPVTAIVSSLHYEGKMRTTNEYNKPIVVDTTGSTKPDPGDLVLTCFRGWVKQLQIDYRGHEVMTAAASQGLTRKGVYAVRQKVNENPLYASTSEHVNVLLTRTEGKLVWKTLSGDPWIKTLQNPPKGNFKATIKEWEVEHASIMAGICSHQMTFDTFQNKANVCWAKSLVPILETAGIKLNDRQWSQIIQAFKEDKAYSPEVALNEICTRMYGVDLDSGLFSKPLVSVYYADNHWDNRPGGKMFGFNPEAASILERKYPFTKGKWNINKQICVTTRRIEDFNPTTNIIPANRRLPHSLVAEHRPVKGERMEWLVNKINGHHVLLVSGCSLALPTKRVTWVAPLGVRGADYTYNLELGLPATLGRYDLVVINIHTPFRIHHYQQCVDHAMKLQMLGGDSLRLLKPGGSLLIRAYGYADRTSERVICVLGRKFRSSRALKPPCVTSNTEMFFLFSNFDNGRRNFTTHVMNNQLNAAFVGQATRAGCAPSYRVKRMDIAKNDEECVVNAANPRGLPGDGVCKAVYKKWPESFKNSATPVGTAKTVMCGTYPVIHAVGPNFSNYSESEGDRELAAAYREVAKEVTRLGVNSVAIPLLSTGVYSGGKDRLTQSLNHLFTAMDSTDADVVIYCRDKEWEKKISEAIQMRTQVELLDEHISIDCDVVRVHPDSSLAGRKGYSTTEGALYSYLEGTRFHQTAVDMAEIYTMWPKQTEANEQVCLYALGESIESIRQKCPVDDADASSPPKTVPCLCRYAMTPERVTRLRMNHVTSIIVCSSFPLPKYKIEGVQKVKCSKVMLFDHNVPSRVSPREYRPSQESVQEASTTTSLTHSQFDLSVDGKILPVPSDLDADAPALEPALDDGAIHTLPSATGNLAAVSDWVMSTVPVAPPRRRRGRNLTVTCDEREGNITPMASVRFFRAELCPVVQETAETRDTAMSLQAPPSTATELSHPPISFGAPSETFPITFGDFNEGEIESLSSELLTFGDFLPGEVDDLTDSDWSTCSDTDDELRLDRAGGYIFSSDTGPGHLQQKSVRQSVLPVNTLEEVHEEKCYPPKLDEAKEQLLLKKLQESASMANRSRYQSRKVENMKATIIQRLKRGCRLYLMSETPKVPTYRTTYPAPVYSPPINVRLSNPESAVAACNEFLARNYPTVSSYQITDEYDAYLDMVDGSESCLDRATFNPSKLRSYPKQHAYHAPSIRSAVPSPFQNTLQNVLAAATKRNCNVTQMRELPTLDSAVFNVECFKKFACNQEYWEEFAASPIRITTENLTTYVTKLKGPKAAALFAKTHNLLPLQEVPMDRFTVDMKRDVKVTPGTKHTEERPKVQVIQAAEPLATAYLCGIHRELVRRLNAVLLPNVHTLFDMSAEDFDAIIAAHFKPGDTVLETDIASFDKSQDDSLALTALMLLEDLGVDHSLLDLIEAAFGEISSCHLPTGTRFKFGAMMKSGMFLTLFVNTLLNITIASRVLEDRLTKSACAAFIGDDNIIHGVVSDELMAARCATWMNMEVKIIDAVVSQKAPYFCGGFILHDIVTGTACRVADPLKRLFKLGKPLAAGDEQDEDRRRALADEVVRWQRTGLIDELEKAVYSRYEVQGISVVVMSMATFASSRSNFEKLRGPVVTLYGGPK
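Recombinant nsP2pro (150 nM) was preincubated with compound 15 min at room temperature in 10 mM Tris-HCl pH 8.0, 0.01% Tween 20. Peptide 2 FRET substrate (2.5 uM) was then added and fluorescence read after 1 h. Seven-point series, up to 25 uM.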
nsP2 cell sec – cell-based CHIKV nsP2 protease inhibition, secondary; 10% of 450 active; cell-based CHIKV nsP2 protease reporter assay; Potency, µM (doses to about 51.1 µM), inactives show at the top dose activity change, negative = inhibition, usual class: inhibitors; shares compounds with nsP2pro inh; also: nearly all actives have a fitted effect of over 70% in size
CHIKV NSP2 FL – full-length CHIKV NSP2 protease inhibition, selectivity. shares compounds with nsP2pro inh. Full-length CHIKV NSP2 protease enzymatic counterscreen. Potency, µM (top dose mostly 50.7 µM), for inactives: top-dose activity change, negative = inhibition, usual class: inhibitors. AID 1964101. 39% of 410 active; also: nearly all actives have a fitted effect of over 65% in size
Furin counterscr – human furin inhibition, counterscreen for nsP2pro inhibitors; AID 1964102; Recombinant human furin enzymatic counterscreen, fluorogenic substrate; shares compounds with nsP2pro inh; Potency, µM (top dose mostly 50.6 µM), for the others: at the top dose activity change, negative = inhibition, hits mostly inhibitors; 6% of 410 active
nsP2 NS23 pep – nsP2pro inhibition on native NS2/3 peptide substrate; shares compounds with nsP2pro inh; Purified CHIKV nsP2 protease, endogenous NS2/3 peptide cleavage; Potency, µM (top dose mostly 51 µM), inactives show top-dose activity change, negative = inhibition, most hits filed as inhibitors; 34% of 410 active; also: nearly all actives have a fitted effect of over 55% in size
Papain cs – papain protease inhibition, counterscreen for nsP2pro inhibitors; shares compounds with nsP2pro inh; purified papain protease activity, enzymatic inhibition; Potency, µM (series often up to 51 µM), for inactives: at the top dose activity change, negative = inhibition, hits mostly inhibitors; 5% of 410 active; AID 1964104
nsP2pro conf qHTS – CHIKV nsP2 protease inhibition, confirmatory qHTS. shares compounds with nsP2pro inh. CHIKV nsP2 protease enzymatic activity, qHTS. Potency, µM (titrated, usually from 25.5 µM), for the others: at the highest dose activity change, negative = inhibition, most hits filed as inhibitors. 43% of 410 active; also: nearly all actives have a fitted effect of over 75% in size
HCV NS3 4A cs – HCV NS3/4A protease inhibition, counterscreen | shares compounds with nsP2pro inh | HCV NS3/4A protease biochemical counterscreen | Potency, µM (highest dose often 50.9 µM), actives largely listed as inhibitors | 20% of 410 active | AID 1964106; also: nearly all actives have a fitted effect of over 55% in size
* marks the source's active call; other numbers are inactive results; i = inactive; u = inconclusive; [ ] = another dose, or the depositor's remark. Many of the other results were omitted from the sample, so hits are more common in it than they were. Calls follow the shape of the full dose curve. % is scaled to controls: 0 for no effect and ±100 for the full control effect; potency is read from the fitted curve at half-maximal effect.

SMILES	nsP2pro inh	others
C=C1C(=O)O[C@@H]2C[C@@H](C)[C@]34C[C@]5(C(=O)O[C@H]6CC(C)=C([C@H](C)CCCO)[C@H](OC(=O)C(C)CC)[C@H]65)[C@@H](C(C)=C3C[C@@H]12)[C@H]4OC(C)=O (stereo partly drawn)	13%[10 µM]
COC(=O)CCCCC(CCSS/C(CCO)=C(\C)N(C=O)Cc1cnc(C)nc1N)SC(C)=O (stereo not drawn)	8%
Cc1ccc(S(=O)(=O)Nc2cnccc2C(=O)Nc2nc(-c3ccncc3)cs2)cc1	i
COc1ccc(C2CC(=O)c3c([nH]c(C(=O)OCc4ccccc4)c3C)C2)cc1OC (stereo not drawn)	-17%
CC(=O)OC(C)(C)CCC(=O)[C@](C)(O)C1[C@H](O)C[C@@]2(C)C3CC=C4C(C[C@H](O)[C@@H](O)C4(C)C)[C@]3(C)C(=O)C[C@]12C (stereo partly drawn)	9%
CC(=O)OC1/C(C)=C/C(=O)C(OC(C)=O)C(C)(C)/C=C/C(C)C(=O)C2(OC(C)=O)CC(C)C(OC(=O)c3ccccc3)C12 (stereo not drawn)	-11%[10 µM]
COc1cc(CN2CCC(CO)(CN3CCCC3)CC2)ccc1F	0%
CC1CCCCCCCc2cc(O)cc(O)c2C(=O)O1 (stereo not drawn)	134%
C=C1[C@@H](C)[C@H]2[C@H](Cc3ccccc3)NC(=O)[C@]23OC(=O)/C=C/C(=O)CCC[C@@H](C)C/C=C/[C@H]3[C@@H]1O	2.5µM*	nsP2 cell sec=0.71µM*;CHIKV NSP2 FL=7.3µM*;Furin counterscr=-4%;nsP2 NS23 pep=8.2µM*;Papain cs=-12%;nsP2pro conf qHTS=1.1µM*;HCV NS3 4A cs=0.37µM*
CC(C)(C)Sc1c(CC(C)(C)C(=O)O)n(Cc2ccc(Cl)cc2)c2ccc(OCc3ccc4ccccc4n3)cc12	28%
Cc1ccc(S(=O)(=O)Nc2cc([N+](=O)[O-])ccc2C(=O)Nc2nc(-c3ccccc3)cs2)cc1	i
CCCCC1CCC(c2nc(-c3ccncc3)no2)CC1 (stereo not drawn)	8%
CCOC(=O)c1c(C)[nH]c(CCC(=O)Nc2ccccc2C(F)(F)F)c1C	-24%
COc1ccc(S(=O)(=O)Nc2cccnc2Nc2ccc(O)cc2)cc1	u	nsP2 cell sec=-8%;CHIKV NSP2 FL=8%;Furin counterscr=-13%;nsP2 NS23 pep=i;Papain cs=-9%;nsP2pro conf qHTS=1%;HCV NS3 4A cs=i
COc1ccc(-c2csc(NC(=O)[C@H]3CCCCN3S(=O)(=O)c3ccc(C)cc3)n2)cc1	2%
Cc1ccc(-c2cc(C(=O)Nc3cccc4ccccc34)c3ccccc3n2)cc1C	4%
COc1cccc(CN2CCOCCNC(=O)CC2)c1	-12%
Cc1cccc2nc(-c3ccco3)c(Nc3ccc4c(c3)OCO4)n12	55%
COc1ccc(O)c(CNc2ccc(S(=O)(=O)Nc3nccs3)cc2)c1	i
Cc1cc(-c2ccccc2)n2ncc(C(=O)Nc3ccc(Cl)c(Cl)c3)c2n1	3%
COc1cc(/C=C\C(=O)N2CCN(CC(=O)N3CCCC3)CC2)cc(OC)c1OC	-8%
Cc1cc(NCc2ccc(NC(=O)Cc3ccc(Cl)c(Cl)c3)cc2)no1	i
CCCCCC1CCC(C(=O)Nc2ccc(S(=O)(=O)Nc3nccs3)cc2)CC1 (stereo not drawn)	i
COCCNc1cc2c(cc1[S+](=O)([O-])Nc1ccc(C)c(C)c1)CCC(=O)N2	-1%
CNc1oc(-c2ccc(Cl)c(Cl)c2)nc1C#N	-7%
CC(C)OC(=O)c1ccnc2cc(C(OCCN3CCCCC3)c3ccccc3Cl)sc12 (stereo not drawn)	23%
